Test system: Plasmodium falciparum
Test: GSK_TCMDC: Inhibition of Plasmodium falciparum 3D7 in whole red blood cells, using parasite LDH activity as an index of growth. Test compounds present at 2uM
Type: functional

Structure (SMILES)	Inhibition
COc1ccc(NC(=O)c2ccc(-c3ccc(-c4cccnc4)cc3)c(C)c2)cc1OCCN(C)C.Cl	99%
COC(=O)c1cc(C(=O)CN(Cc2ccccc2)C(C)C)ccc1O.Cl	97%
COc1ccc(NC(=O)[C@H](CC(C)C)Nc2cc(C)nc(NCCc3ccccc3OC)n2)cc1.O=C(O)C(F)(F)F	99%
Cc1ccc(NC(=O)Nc2cccc(Cl)c2)cc1-c1ccc(C(=O)Nc2ccncc2)cc1	97%
Cc1c(S(=O)(=O)Nc2ccc3ccn(CCN(C)C)c3c2)sc2ccc(Cl)cc12.Cl	98%

Test system: Plasmodium falciparum
Test: GSK_TCMDC: Inhibition of Plasmodium falciparum Dd2 in whole red blood cells, using parasite LDH activity as an index of growth. Test compounds present at 2uM
Type: functional

Structure (SMILES)	Inhibition
Cc1cccc2nc(-c3cccc(-c4ccc(NC(=O)Cc5ccon5)cc4)c3)[nH]c12	38%
Cc1cc(-c2ccc(CNC3CCN(C)CC3)cc2)ccc1S(=O)(=O)NCc1ccccc1.O=C(O)C(F)(F)F	97%
CCc1ccc(NC(=O)c2cccc(CN3CCCN(Cc4cccc(O)c4)CC3)c2)cc1.O=C(O)C(F)(F)F	50%
Cc1cc(N2CCCC2)nc(Nc2ccc(NC(=O)c3cccc(F)c3)cc2)n1	28%
O=C(NC1CCN(Cc2ccccc2)CC1)c1cc(-c2ccncc2)c(-c2ccc(Cl)c(O)c2)o1.O=C(O)C(F)(F)F	86%
CCCC(C)NC(=O)/C=C/c1ccccc1-c1cccc(OC)c1 (stereo not given)	59%
COc1ccc2nccc([C@@H](O)CN3CCC(NS(=O)(=O)c4cc5c(cc4Cl)SCC(=O)N5)CC3)c2c1.O=C(O)C(=O)O	0%
Cc1ccc(CN2CCCN(Cc3cccc(NC(=O)c4cc5ccccc5s4)c3)CC2)cc1.O=C(O)C(F)(F)F	28%
Cc1cc(N[C@@H](CC(C)C)C(=O)NCc2cccc(F)c2)nc(NCC2CCCCC2)n1.O=C(O)C(F)(F)F	70%
Cc1ccc(Nc2nc(N/N=C/c3cccc(O)c3)nc(Nc3ccc([N+](=O)[O-])cc3)n2)cc1C	69%
COc1cc2nc(NCCC(C)C)n3nc(-c4ccccc4)nc3c2cc1OC	97%
O=C(Nc1cccc(CCNCc2ccccc2)c1)Nc1cccc2ccccc12.O=C(O)C(F)(F)F	8%
CCOc1ccc2c(=NN=Cc3cccc(OC)c3)cc(C)[nH]c2c1	81%
COc1ccc2nccc([C@@H](O)CN3CCC(NCCOc4ccc(F)cc4[N+](=O)[O-])CC3)c2c1.O=C(O)C(=O)O	92%
COc1cc(Cc2cnc(N)nc2N)cc(OCCCN2C(=O)c3ccccc3C2=O)c1OC	0%
O=C(Nc1nc2cc(S(=O)(=O)NCCc3ccc(F)cc3)ccc2n1CCCn1ccnc1)c1ccc(Cl)cc1.O=C(O)C(F)(F)F	55%
CC(=O)O.CC(C)c1ccc(C2CCN(CCCCNC(=O)c3ccc(NC(=O)c4ccc(C(F)(F)F)cc4)cc3)CC2)c(O)c1	100%
O=C(NC1CCN(CCC[C@]2(c3ccc(Cl)c(Cl)c3)CCCN(C(=O)c3ccccc3)C2)CC1)c1ccc(Cl)cc1	4%
CCc1cc2c(N)nc(N)nc2nc1-c1ccccc1	0%
Cc1cc(N)nc2ccc(-c3ccc(CCN)cc3)cc12	48%

Structure (SMILES)	Inhibition
COc1cccc(CNc2ncc(-c3ccsc3)c(-c3nccs3)n2)c1	82%
O=C(Nc1ccc(N2CCC(Nc3ccccn3)CC2)cc1)c1cnc(Cl)c(Cl)c1.O=C(O)C(F)(F)F	1%
CS(=O)(=O)c1ccc2[nH]c(-c3cc(-c4cccc(F)c4)cnc3N)nc2c1.O=C(O)C(F)(F)F	71%
c1ccc(-c2nc(NCCCn3ccnc3)cc(-c3ccncc3)n2)cc1	100%
O=C(Nc1cccc(CN2CCCN(Cc3ncc[nH]3)CC2)c1)c1ccc(Cl)c(Cl)c1.O=C(O)C(F)(F)F	16%
CC(C)Nc1nc(NCCc2c[nH]cn2)nc(NCc2ccc(Cl)c(Cl)c2)n1	0%
Cl.N#Cc1ccc2c(c1)CN(CCC1CCC(NC(=O)c3cc4ccccc4cc3N)CC1)CC2 (stereo not given)	52%
O=C(Nc1cccc(-c2csc(-c3nc4ccccc4[nH]3)c2)c1)c1cccnc1	45%
COc1cccc(-c2cccc(CNC3CCN(CC4Cn5c(=O)ccc6ccc(F)c4c65)CC3)c2)c1.O=C(O)C(F)(F)F (stereo not given)	15%
COc1c(C2CCN(CCCCNC(=O)c3ccc(-c4ccc(Cl)cc4)c(OCC(N)=O)c3)CC2)ccc2c1CCCC2	11%
Cc1[nH]c(C)c(-c2ccc(OCCCc3ccccn3)cc2)c(=O)c1Br.Cl	97%
O=C(O)C(F)(F)F.OCCN1CCN(Cc2ccc(-c3ccc(-c4nc5cc(F)ccc5[nH]4)cc3)cc2)CC1	99%
CC(C)(C)CCN1CCC(CNC(=O)c2cc(-c3cccc(C(F)(F)F)c3)cs2)C1.O=C(O)C(F)(F)F (stereo not given)	13%
O=C(Cc1cccs1)NC(CCCN1CCC(Oc2cccc(Cl)c2)CC1)c1ccc(Cl)c(Cl)c1 (stereo not given)	70%
O=C(NC1CCN(c2ccnc3cc(Cl)ccc23)C1)c1ccccc1F.O=C(O)C(F)(F)F (stereo not given)	71%
COc1ccc(NC(=O)c2ccc(-c3ccc(-c4cccnc4)cc3)c(C)c2)cc1OCCN(C)C.Cl	73%
COC(=O)c1cc(C(=O)CN(Cc2ccccc2)C(C)C)ccc1O.Cl	0%
COc1ccc(NC(=O)[C@H](CC(C)C)Nc2cc(C)nc(NCCc3ccccc3OC)n2)cc1.O=C(O)C(F)(F)F	68%
Cc1ccc(NC(=O)Nc2cccc(Cl)c2)cc1-c1ccc(C(=O)Nc2ccncc2)cc1	49%
Cc1c(S(=O)(=O)Nc2ccc3ccn(CCN(C)C)c3c2)sc2ccc(Cl)cc12.Cl	94%

Source: ChEMBL document CHEMBL1157539, “Thousands of chemical starting points for antimalarial lead identification” (Nature, 2010)
